Screening results as filed in PubChem BioAssay.
Hits are enriched below; roughly 2.9% of the tested compounds scored in any of these assays.
ABHD5 PLIN5 PPI = blocks binding of human ABHD5 to perilipin-5; Q00G26+Q8WTS1; Split G. princeps luciferase complementation, luminescence, 4 h; inhibition, % at 4 µM; 360,000 tested, 0.78% active; AID 602281;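 active = inhibition above the mean inhibition across every tested compound plus 3 SD, cut at about 22% in these data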
Myeloid diff MLP = promotes myeloid progenitor differentiation. AID 624256. calls only at 10 µM. ER-HoxA9 myeloid progenitors, lysozyme-GFP differentiation, flow cytometry. 360,000 tested, 1% active;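 active = normalized GFP-positive differentiation at or above the plate's own cutoff, the solvent-only control mean plus 3 SD; inconclusive = no clear call, values can overlap the other calls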;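 note: cells exposed to compound for four days before flow analysis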
DAGLB inhibitor = blocks human DAGLB lipase activity; HEK293T DAGLB membrane lysate, EnzChek fluorogenic substrate; inhibition, % at 5.17 µM; 340,000 tested, 0.059% active; AID 504411; in the data active = inhibition above about 34%
Target sequence (Q8NCG7 whole entry, looked up): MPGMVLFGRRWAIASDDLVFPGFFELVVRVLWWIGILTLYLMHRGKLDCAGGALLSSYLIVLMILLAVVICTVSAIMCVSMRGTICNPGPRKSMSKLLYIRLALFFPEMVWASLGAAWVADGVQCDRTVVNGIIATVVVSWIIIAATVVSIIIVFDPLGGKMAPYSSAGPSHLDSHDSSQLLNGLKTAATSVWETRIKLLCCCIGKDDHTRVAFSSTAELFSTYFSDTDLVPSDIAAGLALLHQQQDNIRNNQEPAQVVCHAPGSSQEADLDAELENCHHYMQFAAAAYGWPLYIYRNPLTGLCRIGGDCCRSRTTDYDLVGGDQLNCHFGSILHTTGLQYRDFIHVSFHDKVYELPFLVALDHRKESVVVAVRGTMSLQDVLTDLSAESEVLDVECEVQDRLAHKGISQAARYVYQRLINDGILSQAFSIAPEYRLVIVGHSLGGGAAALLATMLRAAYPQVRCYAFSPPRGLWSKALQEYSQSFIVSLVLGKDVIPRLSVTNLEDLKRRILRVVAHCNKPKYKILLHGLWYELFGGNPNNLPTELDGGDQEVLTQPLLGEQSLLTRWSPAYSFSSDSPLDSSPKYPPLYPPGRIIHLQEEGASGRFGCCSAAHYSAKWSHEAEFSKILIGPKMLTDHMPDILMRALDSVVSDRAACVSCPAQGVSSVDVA
sPLA2-III inh = Blocks human group III sPLA2 activity; Q9NZ20; QFRET BODIPY PC-A2 liposome hydrolysis, fluorescence; inhibition, % at 12.2 µM; 370,000 tested, 0.56% active; AID 743126;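 active = inhibition above mean plus 3 SD of compounds lying within the high and low control bounds, cut at about 19% in these data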
Rtt109 HAT inh = blocks Candida albicans Rtt109/Vps75 acetyltransferase activity | purified Rtt109/Vps75, ThioGlo CoA-SH fluorescence, 4 h | AID 540336 | 330,000 tested, 0.16% active | Q5AAJ8 | inhibition, % at 34.9 µM;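 active = inhibition of at least 50% in every replicate; inconclusive = best replicate reaches 50% inhibition but some replicates fall short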
H9c2 protect = myocardial damage modulation in H9c2 cells; H9c2 cardiomyocytes, H2O2 injury protection, ATPLite, 2 h; protection from H2O2 cell death, % at 20 µM; 360,000 tested, 0.63% active; AID 588492;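 active = compounds giving at least 50% protection of heart cells from peroxide-induced death in the single-dose screen, raw or plate-pattern-corrected value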
Large screens that a line does not name were inactive.

COc1ccc(OC)c(-c2csc(NC(=O)C3CSC4(C)CCC(=O)N34)n2)c1 (centres undefined)	none
COc1ccc(Br)cc1C(=O)Nc1cccc(NC(=O)c2ccco2)c1	H9c2 protect 63.6
NC(=O)C1CCCN(CC(=O)Nc2ccccc2C(=O)NC2CC2)C1 (centres undefined)	none
NNC(=O)c1sc2cc(C(F)(F)F)cnc2c1-c1cccs1	Myeloid diff MLP active (no result: DAGLB inhibitor)
Oc1ccc(Cl)cc1C1=Nc2ccccc2N=C(c2ccco2)C1	none
Oc1ccc(Cl)cc1/C=N/c1nccs1	none
Cn1ccc(C(=O)N/N=C/c2cccnc2)n1	none
c1ccc2c3c(c(CN4CCCC4)cc2c1)COC3	none
COc1ccc(CNCCC(c2ccc(OC(C)C)cc2)c2ccccc2OC)cc1 (centres undefined)	none
C=CCC1(CC=C)CCCN1C(=O)CC1C(=O)NCCN1Cc1ccc(OC)c(OC)c1 (centres undefined)	none
CCC(C)Nc1nc2c(c(=O)[nH]c(=O)n2C)n1CCCc1ccccc1 (centres undefined)	none
CNC(=O)COC(=O)/C=C/c1cn(-c2ccccc2)nc1-c1ccc(C)o1	H9c2 protect 56.4
COc1ccc(CCNC(=O)C(=O)NCC2CCCN2S(=O)(=O)c2cc(C)ccc2C)cc1 (centres undefined)	H9c2 protect 75.6
Cc1ccc(NC2=C/C(=N/S(=O)(=O)c3cccs3)c3ccccc3C2=O)cc1	Myeloid diff MLP inconclusive
O=c1c[n+]([O-])c2ccccc2n1OCc1ccccn1	Myeloid diff MLP active
CC(=O)Nc1ccc(NC(=O)c2ccccc2-n2cnnn2)cc1	none
COc1ccc(S[C@@H](CCN2CC[C@H](C)CCC2=O)c2ccccc2)cc1	none
c1ccc2c(c1)ncc1cccn12	none (no result: Rtt109 HAT inh)
CCCCCc1ccc(-c2ccc(/C=C/C(N)=O)cc2)nc1	Myeloid diff MLP active
COc1ccc(CN(C(=O)CN2C(=O)c3ccccc3S2(=O)=O)C(C(=O)NCC2CCCO2)c2ccncc2)cc1 (centres undefined)	none
CCCN1CCC(=O)N([C@H](CSc2ccc(OC)cc2)Cc2ccccc2)CC1	Myeloid diff MLP active
O=C1NC(=S)N/C1=C/c1cccc([N+](=O)[O-])c1	none
COC(=O)c1ccc(COc2ccc(/C=C(\C#N)c3nc4ccccc4[nH]3)cc2OC)o1	Myeloid diff MLP inconclusive, H9c2 protect 70
COC(=O)[C@@]12CCCCN1[C@H](c1ccc(-c3cc(C(C)=O)cs3)cc1)[C@H]1C(=O)N(C)C(=O)[C@H]12	Myeloid diff MLP inconclusive, H9c2 protect 56
O=c1c2ccccc2sn1-c1ccc(S(=O)(=O)N2CCCCC2)cc1	none
CN(C)c1ccc(C=C2SC(=S)N(Cc3ccco3)C2=O)cc1	Myeloid diff MLP active (no result: Rtt109 HAT inh)
COc1ccc(NS(=O)(=O)c2cc([N+](=O)[O-])ccc2N/N=C\c2c(C)[nH]c3ccccc23)cc1	Myeloid diff MLP active
COc1ccc(/C=C/CN2CCC(n3nccc3NC(=O)C3CCCC3)CC2)cc1	none
COc1cc(/C=C(/C#N)C(=O)NC(C)c2ccccc2)cc(OC)c1O (centres undefined)	none
O=S(=O)(c1ccc(Cl)cc1)N1CCN(c2ncccn2)CC1	Rtt109 HAT inh 64
Cc1ccc2cccc(NC(=S)NC(=O)c3ccnn3C)c2n1	Myeloid diff MLP active
CCCC(=O)N(c1ccc(OC)cc1)C1C=CS(=O)(=O)C1 (centres undefined)	none
CCN(CC)S(=O)(=O)c1cccc2cccnc12	none
NC(=O)COC(=O)[C@@H]1CC(O)CN1S(=O)(=O)c1ccc2c(c1)OCCO2 (some centres undefined)	none
O=C(N[C@H](C(=O)N1CCC[C@H]1C(=O)NCc1ccccc1)c1ccccc1)c1ccc(Cl)c(Cl)c1	none (no result: ABHD5 PLIN5 PPI, Myeloid diff MLP, DAGLB inhibitor, Rtt109 HAT inh, H9c2 protect)
CCN(c1ccccc1)S(=O)(=O)c1cc([N+](=O)[O-])ccc1N	none (no result: DAGLB inhibitor)
O=C(CC(Nc1cccc(Cl)c1Cl)C(=O)OCC(=O)c1cccs1)c1ccccc1 (centres undefined)	none
Cc1ccc(C(OCC(O)CNC(CO)C(O)c2ccc([N+](=O)[O-])cc2)c2ccccc2)cc1 (centres undefined)	none (no result: Myeloid diff MLP)
CCOc1ccccc1N1CC(O)=C(c2nc3ccccc3s2)C1=N	Myeloid diff MLP inconclusive, H9c2 protect 95
O=C(Nc1ccc2c(c1)oc1ccccc12)c1ccncc1	ABHD5 PLIN5 PPI 22
COc1cccc(C(=O)Nc2c(C(N)=O)oc3ccccc23)c1	H9c2 protect 111.2
Cc1ccccc1NC(=O)c1ccc([N+](=O)[O-])o1	none
O=[N+]([O-])c1ccc(N/N=C/c2cn(-c3ccccc3)nc2-c2ccccc2)cc1	Myeloid diff MLP active
CCCCNC(=O)CSc1nnc(Cc2ccccc2)n1CC1CCCO1 (centres undefined)	none
CC1(C)CC2(CC(c3ccccc3F)c3ccc(O)c(O)c3O2)NC(=S)N1 (centres undefined)	Rtt109 HAT inh 175.1
COc1ccc(CCNC(=O)c2c(O)c3c([nH]c2=O)CCCC3)cc1	none
Cc1ccc2c(c1)C(=O)N1[C@H]3c4cc(C)ccc4OC[C@@H]3[C@H](c3ccccc3)[C@]1(C)C(=O)N2	Myeloid diff MLP active
O=c1c2cnn(-c3ccccc3)c2nc(-c2ccco2)n1-c1ccccc1	none
N=c1oc2c3c4c(cc2cc1C(=O)Nc1ccccc1)CCCN4CCC3	Myeloid diff MLP active (no result: sPLA2-III inh)
Cc1nn(C)cc1C(C(=O)NC1CCCCC1)N(C(=O)Cc1cccs1)c1ccc(Cl)cc1 (centres undefined)	H9c2 protect 54.7
O=c1c[n+]([O-])c2ccccc2n1OCc1c(F)cccc1F	Myeloid diff MLP active
O=C1CC(=O)N(C2CCCCC2)C(=O)N1c1ccccc1S(=O)(=O)Oc1ccccc1	Myeloid diff MLP active (no result: DAGLB inhibitor, Rtt109 HAT inh)
CCCCN1CN(Cc2ccco2)CNC1=S	none
O=C(NC1CCCCC1)C(c1ccccc1)n1c(=O)c(-c2cc3ccccc3[nH]2)nc2ccccc21 (centres undefined)	none (no result: DAGLB inhibitor, Rtt109 HAT inh, H9c2 protect)
Cc1occc1C(=O)N/N=C/c1ccc(-c2ccccc2)cc1	none
CC(=O)c1cccc(OCC(=O)N(Cc2ccco2)c2c(N)n(Cc3ccccc3)c(=O)[nH]c2=O)c1	Myeloid diff MLP active
CC(=O)Nc1ccc(C(=O)N/N=C/c2ccccc2OC(=O)c2ccc(Cl)cc2)cc1	H9c2 protect 56.1
O=C(Nc1nc2ccc(Cl)cc2s1)c1cccc(N2C(=O)CCC2=O)c1	none
O=C1C2C3C=CC(CO)(O3)C2C(=O)N1c1ccccc1-c1ccccc1 (centres undefined)	ABHD5 PLIN5 PPI 44.8 (no result: sPLA2-III inh)
CNC(=O)C[C@@H]1C(=O)N(C2CCCCC2)CC1(C)C	Myeloid diff MLP active (no result: Rtt109 HAT inh)
CC(=O)Nc1ccc(S(=O)(=O)N(Cc2ccco2)Cc2cc3ccccc3[nH]c2=O)cc1	H9c2 protect 58.4
COc1ccc(/C=C2\C(=O)ON=C2c2ccccc2)cc1	none
Cc1ccc(S(=O)(=O)N2[C@@H](c3ccc(Cl)c(Cl)c3)C(C(=O)O)=C[C@H]2CC2CCCC2)cc1	none
